Measurements published in the supplement of paper PMC10849652.
About 7,900 targets were measured; listed, in parts, are those with a hit and a random draw of the rest. About 0.6% of all pairs of compound and target were hits. Values without a mark were called inactive.

How the values were obtained:
Experiment in all cases: log2 fold change, soluble protein after heating vs DMSO (PISA); higher = thermal stabilisation; K562 cells, 10 uM, 30 min; active = over 0.2 and 3.5 SD of the protein, either way, in both replicates (recomputed)
[1] = compound: CC1=C(C=C(C=C1)NC(=O)C2=CC(=CC=C2)C(C)(C)C#N)NC3=CC4=C(C=C3)N=CN(C4=O)C
Method in brief: (§1)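 Aliquots of K562 cells (2×10^6 cells/mL) treated with 10 μM compound for 30 min were heated for 3 min over 48°C-58°C. After pooling and extraction in PBS with 0.5% NP-40 at 4°C, soluble protein from a 21,000xg, 90 min spin was quantified by TMTpro 16plex LC-MS/MS with channel sums equalised. Thermal stability is expressed against control samples, from duplicates, as a log2 fold change.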

[2] = compound: CC1=C(C=C(C=C1)NC(=O)C2=CC(=CC=C2)N(C)C)NC(=O)C3=CC=C(C=C3)O
Method in brief: as §1

[3] = compound: CC1=CC=C(C=C1)SC2=C3C=C(SC3=CN=C2)C(=O)N
Method in brief: as §1

[4] = compound: CC1=NC(=CC=C1)C2=C(N=C(N2)C(C)(C)C)C3=CC4=NC=CN=C4C=C3
Method in brief: as §1

[5] = compound: CCCCN(Cc1ccc(C(=O)NO)cc1)C(=O)Nc1ccccc1 [Nexturastat A]
Method in brief: as §1

[6] = compound: CCCS(=O)(=O)Nc1ccc(F)c(C(=O)c2c[nH]c3ncc(-c4ccc(Cl)cc4)cc23)c1F [vemurafenib]
Method in brief: as §1

[7] = compound: CCCS(=O)(=O)Nc1ccc(F)c(C(=O)c2c[nH]c3ncc(Cl)cc23)c1F
Method in brief: as §1

[8] = compound: CCCc1cc(C)[nH]c(=O)c1CNC(=O)c1cc(-c2ccnc(N3CCN(C)CC3)c2)cc2c1cnn2C(C)C
Method in brief: as §1

[9] = compound: CCN(CC)Cc1ccc2cc(COC(=O)Nc3ccc(C(=O)NO)cc3)ccc2c1 [givinostat]
Method in brief: as §1

[10] = compound: CCN(CCCOc1ccc2c(Nc3cc(CC(=O)Nc4cccc(F)c4)[nH]n3)ncnc2c1)CCOP(=O)(O)O [barasertib]
Method in brief: as §1

[11] = compound: CC[C@@H]1C(=O)N(C)c2cnc(Nc3ccc(C(=O)NC4CCN(C)CC4)cc3OC)nc2N1C1CCCC1
Method in brief: as §1

[12] = compound: CC[C@@H]1C(=O)N(C)c2cnc(Nc3ccc(C(=O)N[C@H]4CC[C@H](N5CCN(CC6CC6)CC5)CC4)cc3OC)nc2N1C(C)C [volasertib]
Method in brief: as §1

[13] = compound: CC[C@H](C)N1C=C(C2=C(C=C(C=C21)C3=CN=C(C=C3)N4CCNCC4)C(=O)NCC5=C(C=C(NC5=O)C)C)C
Method in brief: as §1

[14] = compound: CC[C@H](C)[C@@H](C(=O)N[C@@H]([C@@H](C)O)C(=O)N[C@@H](CC(C)C)C(=O)[C@]1(CO1)C)NC(=O)[C@H]([C@@H](C)CC)N(C)C(=O)C [epoxomicin]
Method in brief: as §1

[15] = compound: CCn1c(C(=O)N(C2CC2)C2CC2)cc2c3c(ncn3C)c(Nc3cc(C)n(C)n3)nc21
Method in brief: as §1

[16] = compound: CCn1cc(-c2ccnc3[nH]c(-c4cccc(CN(C)C)c4)cc23)c(-c2ccc(NC(=O)N(C)C)cc2)n1
Method in brief: as §1

[17] = compound: CN(C)CC(=O)Nc1ccc2[nH]c(=O)c3ccccc3c2c1
Method in brief: as §1

[18] = compound: CN(CCOC1=CC=C(C=C1)C[C@H]2C(=O)NC(=O)S2)C3=CC=CC=N3 (racemic) [rosiglitazone]
Method in brief: as §1

[19] = compound: CN1C2=C(C3=C1C(=O)N(N=C3)CC4=CC(=CC=C4)N)SC(=C2)S(=O)C
Method in brief: as §1

[20] = compound: CN1CCC(CNc2ccc3ncc(-c4cccc(OC(F)(F)F)c4)n3n2)CC1
Method in brief: as §1

Chain of UniProt O94967 (O94967 whole entry, looked up): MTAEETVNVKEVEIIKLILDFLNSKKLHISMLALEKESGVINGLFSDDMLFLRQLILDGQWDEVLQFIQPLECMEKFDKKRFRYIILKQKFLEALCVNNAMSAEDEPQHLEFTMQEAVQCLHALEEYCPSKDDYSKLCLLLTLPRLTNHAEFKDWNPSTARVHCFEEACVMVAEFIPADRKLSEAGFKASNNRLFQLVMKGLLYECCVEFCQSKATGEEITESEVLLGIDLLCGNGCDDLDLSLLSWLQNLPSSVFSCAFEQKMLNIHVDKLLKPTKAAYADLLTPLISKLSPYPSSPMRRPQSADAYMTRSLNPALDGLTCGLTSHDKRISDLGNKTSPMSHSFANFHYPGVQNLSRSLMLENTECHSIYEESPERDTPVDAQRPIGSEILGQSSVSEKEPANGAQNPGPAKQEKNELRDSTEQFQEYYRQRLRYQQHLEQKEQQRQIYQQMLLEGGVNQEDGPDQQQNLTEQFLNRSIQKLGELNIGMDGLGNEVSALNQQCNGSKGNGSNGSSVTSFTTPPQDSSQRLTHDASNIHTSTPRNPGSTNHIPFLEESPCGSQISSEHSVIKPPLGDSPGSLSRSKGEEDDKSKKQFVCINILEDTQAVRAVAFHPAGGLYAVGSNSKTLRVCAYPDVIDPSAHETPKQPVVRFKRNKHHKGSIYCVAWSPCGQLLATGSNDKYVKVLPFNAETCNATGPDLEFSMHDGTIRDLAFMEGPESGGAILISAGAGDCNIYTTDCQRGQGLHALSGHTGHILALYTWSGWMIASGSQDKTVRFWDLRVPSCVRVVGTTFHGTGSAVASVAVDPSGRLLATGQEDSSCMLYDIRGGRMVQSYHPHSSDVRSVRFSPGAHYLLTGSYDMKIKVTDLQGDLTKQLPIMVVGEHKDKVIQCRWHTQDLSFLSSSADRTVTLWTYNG
Chain of UniProt A6NHL2 (A6NHL2 whole entry, looked up): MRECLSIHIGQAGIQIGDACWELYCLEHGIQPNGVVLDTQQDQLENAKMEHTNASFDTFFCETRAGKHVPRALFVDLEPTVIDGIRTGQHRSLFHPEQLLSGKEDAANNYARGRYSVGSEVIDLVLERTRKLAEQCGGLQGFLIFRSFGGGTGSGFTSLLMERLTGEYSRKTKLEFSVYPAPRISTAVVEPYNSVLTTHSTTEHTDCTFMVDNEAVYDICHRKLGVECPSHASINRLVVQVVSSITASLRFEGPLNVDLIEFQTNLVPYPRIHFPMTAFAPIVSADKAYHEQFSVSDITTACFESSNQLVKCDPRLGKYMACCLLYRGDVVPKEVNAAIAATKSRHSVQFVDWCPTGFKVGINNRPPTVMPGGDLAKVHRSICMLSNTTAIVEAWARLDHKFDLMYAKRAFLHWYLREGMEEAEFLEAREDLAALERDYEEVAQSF
Chain of UniProt Q9BTX3 (Q9BTX3 whole entry, looked up): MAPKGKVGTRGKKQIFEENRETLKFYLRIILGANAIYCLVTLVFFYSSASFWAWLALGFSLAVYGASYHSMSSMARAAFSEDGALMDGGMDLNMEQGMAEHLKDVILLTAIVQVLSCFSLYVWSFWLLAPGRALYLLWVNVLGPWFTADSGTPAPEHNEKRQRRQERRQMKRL
Chain of UniProt Q86SZ2 (Q86SZ2 whole entry, looked up): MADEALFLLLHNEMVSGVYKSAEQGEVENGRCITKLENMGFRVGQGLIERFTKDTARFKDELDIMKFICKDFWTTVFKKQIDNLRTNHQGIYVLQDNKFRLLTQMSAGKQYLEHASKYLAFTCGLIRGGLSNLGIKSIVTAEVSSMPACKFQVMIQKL
Chain of UniProt O43617 (O43617 whole entry, looked up): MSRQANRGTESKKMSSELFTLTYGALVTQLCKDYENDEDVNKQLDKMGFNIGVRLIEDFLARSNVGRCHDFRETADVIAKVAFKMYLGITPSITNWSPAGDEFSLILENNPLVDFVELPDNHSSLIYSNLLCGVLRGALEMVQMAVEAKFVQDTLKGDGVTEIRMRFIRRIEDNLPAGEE
Chain of UniProt O94874 (O94874 whole entry, looked up): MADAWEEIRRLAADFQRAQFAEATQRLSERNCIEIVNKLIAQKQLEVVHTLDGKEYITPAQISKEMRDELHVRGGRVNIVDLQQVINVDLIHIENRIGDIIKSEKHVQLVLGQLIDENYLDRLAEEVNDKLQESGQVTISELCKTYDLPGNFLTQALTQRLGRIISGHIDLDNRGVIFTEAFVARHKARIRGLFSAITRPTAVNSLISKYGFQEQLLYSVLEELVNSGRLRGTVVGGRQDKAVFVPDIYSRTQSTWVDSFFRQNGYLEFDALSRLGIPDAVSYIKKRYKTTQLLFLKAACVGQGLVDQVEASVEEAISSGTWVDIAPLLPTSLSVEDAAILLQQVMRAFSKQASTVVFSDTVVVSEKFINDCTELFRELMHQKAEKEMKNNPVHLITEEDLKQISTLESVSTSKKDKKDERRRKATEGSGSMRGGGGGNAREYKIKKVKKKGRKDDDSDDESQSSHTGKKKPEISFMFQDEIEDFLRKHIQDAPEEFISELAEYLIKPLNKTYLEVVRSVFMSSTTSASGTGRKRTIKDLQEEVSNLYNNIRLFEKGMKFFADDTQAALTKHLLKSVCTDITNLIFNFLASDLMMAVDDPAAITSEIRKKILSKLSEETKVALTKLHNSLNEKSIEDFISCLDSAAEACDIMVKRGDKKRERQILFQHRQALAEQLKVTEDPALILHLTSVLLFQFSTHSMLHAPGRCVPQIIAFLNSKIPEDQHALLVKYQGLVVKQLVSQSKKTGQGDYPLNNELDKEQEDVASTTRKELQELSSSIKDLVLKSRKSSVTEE
Chain of UniProt P12270 (P12270 whole entry, looked up): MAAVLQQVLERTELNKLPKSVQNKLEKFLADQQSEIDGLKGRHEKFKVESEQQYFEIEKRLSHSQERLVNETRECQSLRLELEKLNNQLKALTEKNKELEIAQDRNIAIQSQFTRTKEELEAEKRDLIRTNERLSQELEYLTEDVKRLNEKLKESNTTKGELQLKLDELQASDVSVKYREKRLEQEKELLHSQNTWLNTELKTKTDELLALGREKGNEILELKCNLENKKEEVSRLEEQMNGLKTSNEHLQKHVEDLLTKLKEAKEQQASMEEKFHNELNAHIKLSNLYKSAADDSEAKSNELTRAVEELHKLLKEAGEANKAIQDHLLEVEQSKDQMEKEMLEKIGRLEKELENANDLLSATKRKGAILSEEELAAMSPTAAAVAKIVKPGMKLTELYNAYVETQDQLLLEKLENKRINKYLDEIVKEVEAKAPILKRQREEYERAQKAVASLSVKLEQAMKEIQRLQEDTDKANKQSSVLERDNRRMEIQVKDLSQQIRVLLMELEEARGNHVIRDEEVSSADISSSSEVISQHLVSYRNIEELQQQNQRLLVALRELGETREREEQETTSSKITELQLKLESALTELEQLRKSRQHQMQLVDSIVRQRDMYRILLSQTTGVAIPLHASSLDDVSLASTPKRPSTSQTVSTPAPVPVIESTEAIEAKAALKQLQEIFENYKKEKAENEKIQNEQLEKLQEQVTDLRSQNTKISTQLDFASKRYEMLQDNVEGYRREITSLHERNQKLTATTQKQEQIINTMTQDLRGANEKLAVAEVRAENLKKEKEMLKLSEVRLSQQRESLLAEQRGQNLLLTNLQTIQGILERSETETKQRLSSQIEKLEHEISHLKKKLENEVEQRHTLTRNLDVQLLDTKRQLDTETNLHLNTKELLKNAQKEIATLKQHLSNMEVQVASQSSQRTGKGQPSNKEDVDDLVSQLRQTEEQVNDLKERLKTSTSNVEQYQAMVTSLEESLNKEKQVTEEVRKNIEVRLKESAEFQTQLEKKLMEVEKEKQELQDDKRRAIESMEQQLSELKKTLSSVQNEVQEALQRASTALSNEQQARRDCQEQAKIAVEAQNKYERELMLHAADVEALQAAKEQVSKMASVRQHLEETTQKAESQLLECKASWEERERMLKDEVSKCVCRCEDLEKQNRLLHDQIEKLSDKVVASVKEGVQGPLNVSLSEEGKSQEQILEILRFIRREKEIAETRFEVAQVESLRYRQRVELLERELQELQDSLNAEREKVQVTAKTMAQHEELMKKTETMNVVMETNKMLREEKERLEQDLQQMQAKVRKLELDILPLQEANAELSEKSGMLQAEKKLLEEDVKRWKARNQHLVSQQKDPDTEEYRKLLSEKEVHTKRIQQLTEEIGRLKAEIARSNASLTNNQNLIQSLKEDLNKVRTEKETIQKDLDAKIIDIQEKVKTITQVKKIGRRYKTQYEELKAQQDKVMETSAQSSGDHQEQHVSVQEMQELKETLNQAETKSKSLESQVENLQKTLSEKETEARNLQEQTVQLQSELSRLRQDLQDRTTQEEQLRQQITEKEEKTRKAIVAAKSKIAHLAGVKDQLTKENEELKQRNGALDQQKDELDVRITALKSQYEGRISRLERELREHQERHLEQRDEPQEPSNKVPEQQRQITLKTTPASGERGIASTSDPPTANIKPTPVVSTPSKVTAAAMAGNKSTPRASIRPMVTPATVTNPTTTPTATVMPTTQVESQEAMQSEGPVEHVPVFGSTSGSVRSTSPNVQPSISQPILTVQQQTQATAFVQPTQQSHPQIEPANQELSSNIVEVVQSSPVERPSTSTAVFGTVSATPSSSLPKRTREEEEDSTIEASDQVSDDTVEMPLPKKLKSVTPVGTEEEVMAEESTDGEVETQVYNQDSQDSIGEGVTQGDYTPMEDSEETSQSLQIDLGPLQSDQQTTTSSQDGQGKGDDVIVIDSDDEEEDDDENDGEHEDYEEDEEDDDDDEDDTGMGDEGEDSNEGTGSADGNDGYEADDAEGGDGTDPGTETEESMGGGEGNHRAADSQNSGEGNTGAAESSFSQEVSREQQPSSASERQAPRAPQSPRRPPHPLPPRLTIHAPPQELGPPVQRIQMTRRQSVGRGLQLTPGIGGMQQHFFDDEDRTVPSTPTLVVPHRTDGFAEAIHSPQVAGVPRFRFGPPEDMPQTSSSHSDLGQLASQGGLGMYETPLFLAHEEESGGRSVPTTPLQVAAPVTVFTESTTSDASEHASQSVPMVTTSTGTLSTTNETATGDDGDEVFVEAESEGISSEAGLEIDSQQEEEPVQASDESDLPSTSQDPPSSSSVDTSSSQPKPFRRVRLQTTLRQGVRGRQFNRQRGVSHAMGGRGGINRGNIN

Target | log2 fold change [1] | log2 fold change [2] | log2 fold change [3] | log2 fold change [4] | log2 fold change [5] | log2 fold change [6] | log2 fold change [7] | log2 fold change [8] | log2 fold change [9] | log2 fold change [10] | log2 fold change [11] | log2 fold change [12] | log2 fold change [13] | log2 fold change [14] | log2 fold change [15] | log2 fold change [16] | log2 fold change [17] | log2 fold change [18] | log2 fold change [19] | log2 fold change [20]
WRB (UniProt O00258) | -0.046 | -0.11 | -0.007 | -0.023 | -0.25 (active) | 0.108 | -0.037 | -0.074 | 0.032 | -0.014 | 0.011 | 0.057 | -0.071 | -0.059 | -0.021 | -0.02 | -0.024 | -0.025 | 0.029 | -0.016
TMEM208 (UniProt Q9BTX3) | -0.093 | 0.005 | 0.037 | -0.022 | -0.112 | -0.06 | 0.035 | -0.219 | 0.097 | -0.012 | -0.071 | -0.208 | -0.048 | -0.03 | -0.046 | -0.022 | 0.274 | 0.081 | -0.02 | 0.036
UBE4A isoform 2 (UniProt Q14139) | -0.064 | -0.058 | -0.029 | 0.01 | 0.061 | 0.048 | 0.097 | 0.021 | 0.073 | 0.065 | -0.126 | -0.584 (active) | 0.123 | 0.087 | -0.114 | -0.055 | 0.053 | 0.05 | 0.159 | -0.436 (active)
TXNRD1 (UniProt Q16881) | 0.032 | 0.006 | 0.021 | 0.039 | -0.051 | 0.024 | 0.007 | -0.035 | 0.011 | 0.024 | 0.004 | 0.05 | 0.006 | 0.054 | -0.032 | -0.049 | -0.003 | 0.067 | -0.096 | -0.006
TSG101 (UniProt Q99816) | 0 | -0.011 | -0.001 | 0.025 | -0.017 | 0.021 | 0.024 | -0.057 | 0.035 | 0.046 | -0.137 | -0.268 (active) | 0.036 | 0.065 | -0.011 | -0.021 | 0.002 | 0.023 | -0.018 | -0.124
USP25 isoform 3 (UniProt Q9UHP3) | 0.004 | 0.008 | -0.009 | 0.045 | -0.029 | 0.04 | 0.027 | 0.024 | 0.015 | 0.02 | -0.085 | -0.297 (active) | 0.046 | 0.008 | -0.016 | -0.004 | 0.041 | 0.022 | -0.03 | -0.006
TSEN2 (UniProt Q8NCE0) | 0.306 (active) | 0.015 | 0.014 | -0.02 | -0.013 | 0.058 | 0.063 | 0.097 | 0.012 | 0.073 | -0.019 | -0.146 | 0.053 | 0.078 | -0.021 | -0.082 | 0.086 | 0.077 | -0.04 | 0.034
TUBAL3 (UniProt A6NHL2) | 0.152 | -0.062 | 0.005 | 0.094 | -0.106 | 0.121 | -0.033 | -0.207 | 0.006 | -0.028 | 0.144 | -0.497 | -0.052 | -0.11 | -0.023 | -0.013 | -0.061 | 0.139 | 0.03 | -0.067
TMTC3 (UniProt Q6ZXV5) | -0.05 | -0.009 | 0.019 | 0.007 | 0.067 | -0.052 | 0.013 | -0.013 | -0.032 | 0.032 | -0.074 | -0.118 | 0.023 | 0.001 | 0.001 | 0.038 | -0.045 | 0.03 | -0.014 | -0.034
UFL1 (UniProt O94874) | -0.009 | -0.089 | 0.011 | 0.048 | 0.091 | 0.083 | 0.089 | 0.043 | 0.08 | 0.031 | -0.063 | -0.351 (active) | 0.086 | 0.004 | -0.06 | -0.023 | 0.054 | 0.06 | 0.04 | -0.089
TRAPPC3 (UniProt O43617) | 0 | 0.023 | 0.061 | 0.042 | -0.218 (active) | 0.023 | 0.01 | -0.006 | -0.051 | 0.025 | -0.019 | -0.118 | -0.02 | -0.029 | 0.047 | 0.04 | -0.016 | -0.022 | -0.051 | -0.059
TPR (UniProt P12270) | -0.001 | 0.023 | -0.069 | -0.047 | -0.048 | 0.031 | 0.012 | 0.003 | -0.08 | 0 | 0.095 | -0.034 | -0.018 | 0 | 0.055 | 0.067 | -0.03 | -0.02 | -0.005 | 0.297 (active)
TRIM28 (UniProt Q13263) | 0.013 | -0.049 | 0.013 | 0.041 | -0.059 | 0.078 | 0.075 | 0.012 | 0.039 | 0.04 | -0.097 | -0.222 (active) | 0.052 | 0.077 | -0.004 | 0 | 0.047 | 0.029 | -0.033 | -0.033
TRAPPC6B (UniProt Q86SZ2) | 0.022 | -0.01 | 0.049 | 0.07 | -0.097 | 0.009 | 0.02 | -0.063 | -0.02 | 0.008 | -0.015 | -0.002 | -0.011 | 0.146 | 0.009 | -0.05 | -0.01 | -0.008 | -0.026 | -0.08
WDR47 (UniProt O94967) | -0.031 | -0.031 | 0.07 | 0.127 | -0.048 | -0.023 | -0.045 | -0.004 | 0.004 | -0.007 | 0.011 | -0.112 | -0.02 | -0.037 | -0.047 | -0.055 | -0.012 | -0.003 | 0.029 | 0.234
UBE2J1 (UniProt Q9Y385) | -0.133 | -0.016 | 0.107 | 0.04 | -0.077 | -0.087 | -0.071 | -0.262 | 0.098 | -0.047 | -0.073 | -0.165 | 0.07 | 0.248 | -0.024 | 0.014 | 0.01 | 0.003 | -0.083 | -0.006
